This is a sample that favours compounds with a hit; in the whole collection about 7.4% have one here.
NPC1 prom act = NPC1 promoter activation. Potency, µM (highest dose often 9.22 µM), actives largely listed as activators. Huh7 NPC1 promoter luciferase reporter, 24 h. actives 2.4% (n = 320,000); further: nearly all actives have a fitted effect of over 60% in size
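Huh7 reporter cells (NPC1 promoter driving luciferase) are dosed with compound for 24 h at 37 °C, 5% CO2; luciferase detection reagent is then added and luminescence measured after 10 min at ambient temperature.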
SMN2 splice up = SMN2 splice variant enhancement. HEK293 SMN2-luciferase splicing reporter, luminescence, 30-36 h. Potency, µM (titrated, usually from 46.1 µM), hits mostly activators. actives 2.8% (n = 210,000); further: nearly all actives have a fitted effect of over 55% in size
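HEK293 cells carry an SMN2 minigene-luciferase reporter in which exon 7 inclusion puts luciferase in frame. Cells were seeded at 2000 cells/well, attached for 10-12 hours, then exposed to compounds for 30-36 hours at 37C before ONE-Glo luminescence.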
ELG1 genotox = induces genotoxicity in HEK293T cells with luciferase-tagged ELG1. HEK293T ELG1-luciferase reporter, luminescence, 16 h. Potency, µM (top dose mostly 46 µM), usual class: activators. actives 1.3% (n = 330,000). AID 504466; further: nearly all actives have a fitted effect of over 60% in size
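Genotoxic stress is detected as increased luminescence from luciferase-tagged ELG1 in HEK293T cells, measured with ONE-Glo after a 16 hr treatment at 37 °C.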
Rab9 promoter act = activators of Rab9 promoter; Huh7 Rab9 promoter-luciferase reporter, luminescence, 24 h; Potency, µM (titrated, usually from 9.22 µM), hits mostly activators; actives 2.8% (n = 320,000); AID 485297; further: nearly all actives have a fitted effect of over 60% in size
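Huh7 reporter line, Rab9 promoter upstream of luciferase. Compound exposure 24 h at 37 °C in reduced-serum medium with 10% FBS. Read-out: luminescence.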
p53 reactivation = mutant p53 re-activation in reporter cells; actives 0.063% (n = 320,000); Potency, µM (series often up to 92.2 µM), hits mostly activators; H1299 p53-A138V BP100-luciferase reporter, luminescence, 24 h; AID 504706; further: nearly all actives have a fitted effect of over 45% in size
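p53-null H1299 cells stably carrying temperature-sensitive p53-A138V and a BP100-luciferase reporter were pinned with compounds (4-point, 1:5 series) and held 24 hrs at 37 deg C. Luminescence was read 10 min after detection reagent.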
FLuc modulator = counter-screen for miR-21 project: firefly luciferase inhibitors or activators; purified FLuc, Km substrates, luminescence inhibition; Potency, µM (top dose mostly 57.5 µM), most hits filed as inhibitors; actives 6.9% (n = 360,000); further: nearly all actives have a fitted effect of over 55% in size
Target sequence (P08659 whole entry, looked up): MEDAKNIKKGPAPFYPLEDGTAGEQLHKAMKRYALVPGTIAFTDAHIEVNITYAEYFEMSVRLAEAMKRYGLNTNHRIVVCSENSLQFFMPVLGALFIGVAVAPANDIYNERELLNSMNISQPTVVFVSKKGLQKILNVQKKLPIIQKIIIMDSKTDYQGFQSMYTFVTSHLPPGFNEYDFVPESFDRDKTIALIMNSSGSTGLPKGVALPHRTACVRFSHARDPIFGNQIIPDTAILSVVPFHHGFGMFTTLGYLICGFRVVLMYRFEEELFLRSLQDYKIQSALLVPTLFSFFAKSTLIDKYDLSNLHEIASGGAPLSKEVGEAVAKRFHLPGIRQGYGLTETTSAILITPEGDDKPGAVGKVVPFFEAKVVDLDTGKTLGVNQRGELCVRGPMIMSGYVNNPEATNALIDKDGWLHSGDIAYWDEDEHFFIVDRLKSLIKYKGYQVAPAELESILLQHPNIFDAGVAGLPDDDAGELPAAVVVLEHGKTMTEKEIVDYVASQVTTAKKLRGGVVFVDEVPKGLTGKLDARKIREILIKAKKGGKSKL
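Purified P. pyralis luciferase, 10 nM final, with Km-level 10 uM D-luciferin and 10 uM ATP in 50 mM Tris acetate pH 7.5, 10 mM Mg acetate, 0.01% Tween-20, 0.05% BSA; 6-point qHTS titration about 60 µM downward; luminescence read.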
A number is an active result; - = inactive; ? = inconclusive; . = no result given; [ ] = remark or other dose. The call rests on the fitted dose curve; in most records, active means well fitted curve in the direction sought with a large enough effect; inconclusive means small, poorly fitted or top-dose-only effect, or another doubt; inactive means no such curve, though single readings can be large; an effect the other way counts as inactive or inconclusive.

SMILES	NPC1 prom act	SMN2 splice up	ELG1 genotox	Rab9 promoter act	p53 reactivation	FLuc modulator
O=C(NCc1ccc(Cl)cc1)c1cnc2sc(N3CCOCC3)nn2c1=O	.	.	.	.	.	-
CCOc1cccc(CN2CCC(Oc3ccc(C(=O)NCc4ccccn4)cc3)CC2)c1	-	.	-	-	-	-
COc1cc2ccccc2cc1C(=O)NCC(c1cccs1)N(C)C (stereo not given)	2.82µM	?	-	?	-	5.36µM
Cc1ccccc1C(=O)NCCOc1ccccc1Cl	0.63µM	.	5.8µM	0.56µM	-	8.5µM
Cc1ccc(/C=N/c2sc(Cc3ccccc3)c(C)c2C(N)=O)o1	-	-	-	-	-	-
CCOC(=O)c1c(C)[nH]c(C(=O)OC(C)C(=O)NC2CCCCC2C)c1C (stereo not given)	-	.	-	-	-	-
Cc1cccnc1NC(=O)Nc1ccccc1	?	.	?	3.98µM	-	10.7µM
CCOc1ccc(NC(=O)c2cn(C)c(=O)c3cc(OC)c(OC)cc23)cc1	.	-	.	.	.	-
O=C(Nc1nc2c(s1)CCCC2)c1ccc(Br)o1	2.2µM	11µM	12µM	1.3µM	?	1.5µM
Cc1ccc(Nc2nc(N)nc(CSCCO)n2)cc1	?	?	?	2µM	?	23.9µM
COc1ccccc1N1CCN(C(=O)c2ccc3[nH]c4c(c3c2)CC(C)CC4)CC1 (stereo not given)	-	-	-	-	-	19µM
Cc1ccc(NC(=O)c2cccs2)cc1[N+](=O)[O-]	-	.	-	-	-	21µM
O=C(NCC(=O)N1CCN(c2ccccc2O)CC1)c1ccc(Br)o1	-	.	-	-	-	-
COc1ccc(NC(=O)N2CC3(CCN(C(=O)c4cnccn4)CC3)C2)cc1	.	-	.	.	.	.
Cc1ccccc1CNC(=O)C1CCN(c2nn3cc(-c4ccc(F)cc4)nc3s2)CC1	.	.	.	.	.	-
COc1ccc(-n2nc(C(=O)NCC(=O)N3CCN(Cc4ccccc4)CC3)c3ccccc3c2=O)c(OC)c1	-	.	-	-	-	?
Cc1ccc(C(=O)O/N=C/C2=C(Cl)c3ccccc3CC2)cc1	-	-	-	-	-	23.9µM
C/C=C/c1ccccc1OCc1ccc(C(=O)O)o1	-	.	-	-	-	-
CC(=O)Nc1cccc(/C(C)=N/NC(=O)c2ccc3c(c2)OCO3)c1	-	11.2µM	?	?	-	6.01µM
Cc1ccc([N+](=O)[O-])cc1NC(=O)c1ccc(C(C)(C)C)cc1	-	-	-	-	-	?
COc1ccc(C(=O)COC(=O)Cn2cnc3ccccc3c2=O)c(OC)c1	-	.	-	-	-	-
COCCCNC(=O)C1CCN(c2nn3cc(-c4ccc(F)cc4)nc3s2)CC1	.	.	.	.	.	-
CN(C)S(=O)(=O)c1cccc(C(=O)Nc2cc3c(cc2C(=O)O)OCCCO3)c1	-	.	-	-	-	6.01µM
FC(F)Oc1ccc(NC(=S)NC2CCCCCCC2)cc1	-	.	-	-	?	19µM
Cc1ccc(N=Nc2c(C)[nH]n(C(N)=S)c2=O)cc1C	3.55µM	10µM	?	3.55µM	?	3.79µM
SMILES	NPC1 prom act	SMN2 splice up	ELG1 genotox	Rab9 promoter act	p53 reactivation	FLuc modulator
CCCCCN(C(=O)CCC(=O)OC(C)C(=O)c1ccc(Cl)cc1)c1c(N)n(CCCC)c(=O)[nH]c1=O (stereo not given)	-	.	-	-	-	-
Cc1cccc(NC(=O)Nc2nnc(N3CCCC3)s2)c1	.	.	.	.	.	-
COc1ccc(N2CCN(C(=O)Cn3c(-c4cccs4)cc4ccccc43)CC2)cc1	.	.	.	.	.	-
CC(=O)c1sc(NC(=O)C=C(C)C)nc1C	-	20µM	18µM	-	?	?
COc1cc(OC)c(NC(=O)C2CCN(S(=O)(=O)c3c(C)noc3/C=C/c3c(C)cc(C)cc3C)CC2)cc1Cl	.	.	.	.	.	-
COc1ccc(OC)c(CCNC(=O)c2cc3c(-c4ccccc4F)nn(C)c3s2)c1	.	-	.	.	.	-
Cc1ccc(NC(=O)Cn2nnc(C(=O)NCCc3ccccc3)c2N)cc1	.	-	.	.	.	-
Cc1cc(Br)cc2c(C(=O)NCC3CCCO3)cc(-c3ccccc3)nc12 (stereo not given)	-	.	?	-	?	1.35µM
O=C(NCc1ccncc1)c1ccc(S(=O)(=O)Nc2ccccc2)cc1	-	.	-	-	-	-
COc1cccc(-c2cn3nc4c(nc3n2)CCCC4)c1	0.63µM	1.6µM	?	0.71µM	-	0.76µM
COc1ccc(C(=O)Nc2cccc(OC)c2)cc1	2µM	2.8µM	2.3µM	1.3µM	-	6.7µM
COC(=O)c1ccc(/C=N/Nc2nc(C)c(C)s2)cc1	0.35µM	.	-	0.45µM	-	1.1µM
CC1CCc2c(sc(NC(=O)CSc3ncn[nH]3)c2C#N)C1 (stereo not given)	-	.	-	-	-	11µM
Cc1ncoc1C(=O)N1CCc2c([nH]c3ccccc23)C1c1ccccc1F (stereo not given)	-	.	-	-	-	-
COC(=O)c1sc(NC(=O)c2cc(-c3ccccc3)nc3ccccc23)c(C#N)c1C	-	-	-	-	-	?
Cc1ccc(-c2cc3onc(-c4ccccc4)c3c(=O)n2C)cc1	?	.	?	?	?	0.13µM
COc1ccc(C(=O)NC(=O)Nc2ncccc2C)cc1	?	?	?	3.55µM	?	16.9µM
Nc1[nH]n(-c2ccccc2)c(=O)c1N=Nc1ccccc1[N+](=O)[O-]	2µM	?	3.2µM	0.56µM	-	?
Nc1nc2ccc(-c3nc4ccccc4o3)cc2s1	1.1µM	7.9µM	?	0.63µM	?	1.3µM
O=C(Nc1ccccc1)O[C@@H]1C[C@H]2CCC(=O)N3CC[C@@H](C1)[C@@H]23	?	.	?	?	-	21µM
CSc1ccccc1NC(=O)Nc1cccc(Cl)c1C	-	-	-	-	-	-
Cc1cccnc1NC(=O)c1ccc(OCc2c(C)noc2C)cc1	-	.	?	-	-	?
CC(C)c1ccc(NC(=O)C2=CC=CN3CCS(=O)(=O)N=C23)cc1	-	.	?	-	-	?
O=C(Nc1ccccc1Cl)c1ccc(Cl)cc1Cl	-	-	-	-	?	13µM
COc1ccc(S(=O)(=O)Nc2cc3c(cc2NCc2ccccc2)n(C)c(=O)n3C)cc1OC	.	3.5µM	.	.	.	?
SMILES	NPC1 prom act	SMN2 splice up	ELG1 genotox	Rab9 promoter act	p53 reactivation	FLuc modulator
CNc1nnc(-c2cc3cc(Cl)ccc3oc2=O)s1	?	?	18µM	?	-	?
Cc1ccc(/C=C/C(=O)NCCCc2ccccc2)cc1	-	-	-	-	?	-
COc1ccc(-c2cc3nc4ccccc4n3c(N)c2C#N)cc1	1.8µM	.	-	2µM	-	?
CC(C)(C)c1ccc(OCCSc2nc(-c3cccs3)nc3cc(=O)[nH]n23)cc1	.	.	.	.	.	15µM
COc1ccc(/C(C)=N/Nc2nc(C)c(C(C)=O)s2)cc1	-	.	-	-	.	?
CC1CCN(Cc2c(O)ccc3c(=O)c(-c4nc5ccccc5s4)c(N)oc23)CC1	-	-	-	-	-	10.7µM
O=C(O/N=C1\CCCc2ccccc21)c1cccs1	-	-	-	-	-	1.3µM
C(=N\n1cnnc1)/c1nc2ccccc2[nH]1	-	-	-	-	-	-
